PubChem BioAssay (NCATS)
Inconclusive results are not listed. Unless noted, calls come from the whole dose curve; as a rule, active = well fitted curve in either direction with a large enough effect (not every such curve was filed as active); inconclusive = small, poorly fitted or top-dose-only effect, or another doubt; inactive = flat fitted curve, though single readings scatter.

What was measured:
[1] = AP1 Signaling Pathway (AID 357); settings: ME-180 AP-1-bla reporter, EGF-induced, beta-lactamase ratio, 5 h; at 17.2 µM (top of the series) unless noted;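 note: ME-180 reporter cells stimulated with EGF at its EC50 level; % is set by controls: 0 for no effect and ±100 for the full control effect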
Outline: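 Read-out was the 460nm/530nm emission ratio (excitation 405nm) after CCF4 loading for 2.5 hours at room temperature. Cells carried an AP-1-driven beta-lactamase reporter, were stimulated with EC50 EGF plus compound for 5 hours, and AC50 values came from titrations.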

[2] = NFAT Signaling Pathway (AID 444); settings: Jurkat NFAT-bla M1, carbachol, beta-lactamase ratio, 5 h; at 17.2 µM (top of the series) unless noted;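 note: carbachol stimulus at about its EC50 of 1 µM final; % is set by controls: 0 for no effect and ±100 for the full control effect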
Outline: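 Jurkat cells carrying an NFAT-driven β-lactamase reporter and co-transfected muscarinic M1 receptor were treated with compound plus carbachol (1 uM final, an EC50 level) for 5 h at 37 °C. CCF4 loading followed for 1 h at RT; 460/530 nm ratio gave %activity.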

[3] = Stat Signaling Pathway (AID 446); settings: ME-180 SIE beta-lactamase reporter, IL-6 stimulated, 5 h; at 17.2 µM (top of the series) unless noted;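 note: ME-180 cervical cancer cells given 40 pM IL-6 alongside compound; SIE-controlled beta-lactamase reporter measured as 460/530 nm FRET emission ratio; % is set by controls: 0 for no effect and ±100 for the full control effect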
Outline: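 Reporter line: ME-180 cervical carcinoma, SIE-beta-lactamase. Treatment: compound with 40 pM IL-6, 5 hrs, 37 C, in low-serum OPTI-MEM with 10 mM HEPES pH 7.3. Detection: 460/530 nm fluorescence.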

[4] = target: Glucocorticoid receptor (Homo sapiens) (UniProt P04150); assay: GR-GFP Redistribution (AID 450;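 active = compounds whose dose series gives a full or clear partial fitted curve of increased nuclear translocation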; note: potency is the fitted concentration of half-maximal effect)
Glucocorticoid receptor (Homo sapiens), sequence (P04150 whole entry, looked up): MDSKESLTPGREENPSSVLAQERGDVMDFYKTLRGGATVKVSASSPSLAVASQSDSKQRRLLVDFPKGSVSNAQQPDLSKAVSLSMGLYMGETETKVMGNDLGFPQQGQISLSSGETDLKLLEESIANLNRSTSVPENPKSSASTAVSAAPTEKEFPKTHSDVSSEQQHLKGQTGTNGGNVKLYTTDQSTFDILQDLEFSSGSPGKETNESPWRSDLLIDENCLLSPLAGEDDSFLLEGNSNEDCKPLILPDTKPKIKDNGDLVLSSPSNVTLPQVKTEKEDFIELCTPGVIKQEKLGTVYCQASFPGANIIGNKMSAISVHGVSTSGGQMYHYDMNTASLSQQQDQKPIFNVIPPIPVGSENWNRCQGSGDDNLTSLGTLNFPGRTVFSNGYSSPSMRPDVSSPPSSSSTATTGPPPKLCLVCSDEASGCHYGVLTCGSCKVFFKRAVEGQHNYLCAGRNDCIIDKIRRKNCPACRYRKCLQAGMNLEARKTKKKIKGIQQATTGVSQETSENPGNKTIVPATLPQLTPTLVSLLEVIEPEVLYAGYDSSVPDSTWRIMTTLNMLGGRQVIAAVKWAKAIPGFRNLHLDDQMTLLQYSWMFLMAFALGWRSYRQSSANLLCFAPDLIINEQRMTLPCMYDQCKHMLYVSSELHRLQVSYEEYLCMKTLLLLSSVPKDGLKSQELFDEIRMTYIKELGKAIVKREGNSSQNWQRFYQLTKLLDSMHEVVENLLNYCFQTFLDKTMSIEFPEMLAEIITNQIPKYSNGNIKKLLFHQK

NC(=O)/C(=N\O)c1ccccc1
inactive: activity change, negative = inhibition [1] -4.98% | activity change, negative = inhibition [2] 15.2% | activity, negative = inhibition [3] -0.233% | Potency [4] > 20.6 µM

CCOC(=O)CNS(=O)(=O)c1cc(-c2n[nH]c(=O)c3ccccc23)ccc1C
inactive: activity change, negative = inhibition [1] -5.55% | activity change, negative = inhibition [2] 5.83% | activity, negative = inhibition [3] -10.1% | Potency [4] > 20.6 µM

CCCNC1=C(C)C(=O)CC1
inactive: activity change, negative = inhibition [1] 11.1% | activity change, negative = inhibition [2] -5.45% | activity, negative = inhibition [3] 0.709% | Potency [4] > 20.6 µM

CCCOc1ccc(C2NC(=O)NC2=O)cc1 (stereo not given)
inactive: activity change, negative = inhibition [1] 5.97% | activity change, negative = inhibition [2] 9.35% | activity, negative = inhibition [3] -1.78% | Potency [4] > 20.6 µM

C=CCn1c(SCC(=O)NC23CC4CC(CC(C4)C2)C3)nc(O)cc1=O
inactive: activity change, negative = inhibition [1] 8.04% | activity change, negative = inhibition [2] -3.75% | activity, negative = inhibition [3] -2.84% | Potency [4] > 20.6 µM

S=c1nc(-c2ccccc2)[nH]n1-c1ccccc1
inactive: activity change, negative = inhibition [1] 21.6% | activity change, negative = inhibition [2] 5.29% | activity, negative = inhibition [3] -1.15% | Potency [4] > 20.6 µM

CC1(C(=O)CSc2n[nH]c(-c3ccccc3Cl)n2)CCC(=O)O1 (stereo not given)
inactive: activity change, negative = inhibition [1] 6.38% | activity change, negative = inhibition [2] 4.32% | activity, negative = inhibition [3] 0.984% | Potency [4] > 20.6 µM

CC(C)(C)C1=Nn2c(nnc2C2CCCCC2)SC1
inactive: activity change, negative = inhibition [1] -2.23% | activity change, negative = inhibition [2] -6.37% | activity, negative = inhibition [3] 22.7% | Potency [4] > 20.6 µM

O=C1CCC(=O)N1c1nc2nc(-c3ccccc3)cc(-c3ccccc3)n2n1
inactive: activity change, negative = inhibition [1] -12.9% | activity change, negative = inhibition [2] 6.64% | activity, negative = inhibition [3] -1.33% | Potency [4] > 20.6 µM

Cc1nn(CC(=O)N2CCOCC2)c(=O)c2ccccc12
inactive: activity change, negative = inhibition [1] 10.7% | activity change, negative = inhibition [2] 8.23% | activity, negative = inhibition [3] 1.28% | Potency [4] > 20.6 µM

COc1nnnc2c1sc1nc(N3CCOCC3)c3c(c12)CC(C)(C)OC3
inactive: activity change, negative = inhibition [1] -3.49% | activity change, negative = inhibition [2] -9.1% | activity, negative = inhibition [3] -7.42% | Potency [4] > 20.6 µM

O=C(NCCCn1ccnc1)C(Cc1ccccc1)N1C(=O)c2ccccc2C1=O (stereo not given)
inactive: activity change, negative = inhibition [1] -14.7% | activity change, negative = inhibition [2] 7.45% | activity, negative = inhibition [3] 5.97% | Potency [4] > 20.6 µM

CC(=O)/C(C#N)=C1\NC(=O)C(Cc2ccccc2)S1 (stereo not given)
inactive: activity change, negative = inhibition [1] 0.644% | activity change, negative = inhibition [2] -11.2% | activity, negative = inhibition [3] 3.16% | Potency [4] > 20.6 µM

c1ccc(Cc2nn[nH]n2)cc1
inactive: activity change, negative = inhibition [1] 7.13% | activity change, negative = inhibition [2] -3.11% | activity, negative = inhibition [3] 8.05% | Potency [4] > 20.6 µM

COc1ccccc1-c1c(C)oc2c(CN3CCN(C)CC3)c(O)ccc2c1=O
inactive: activity change, negative = inhibition [1] 1.13% | activity change, negative = inhibition [2] 5.13% | activity, negative = inhibition [3] 4.08% | Potency [4] > 20.6 µM

O=C1C=C(NCCNc2c(F)c(F)c(CO)c(F)c2F)CCC1
inactive: activity change, negative = inhibition [1] -0.699% | activity change, negative = inhibition [2] -5.54% | activity, negative = inhibition [3] 2.13% | Potency [4] > 20.6 µM

Cc1c(Cl)c(C(F)(F)F)nn1CC(=O)N1CCSCC1
inactive: activity change, negative = inhibition [1] 9.46% | activity change, negative = inhibition [2] 0.195% | activity, negative = inhibition [3] 5.37% | Potency [4] > 20.6 µM

Cc1cc(=O)oc(C)c1C(=O)NCC(C)C
inactive: activity change, negative = inhibition [1] 0.878% | activity change, negative = inhibition [2] -1.32% | activity, negative = inhibition [3] 8.66% | Potency [4] > 20.6 µM

Cc1cc(=O)oc(C)c1C(=O)NC12CC3CC(CC(C3)C1)C2
inactive: activity change, negative = inhibition [1] -5.66% | activity change, negative = inhibition [2] 1.02% | activity, negative = inhibition [3] 1.82% | Potency [4] > 20.6 µM

COc1ccc(-n2ccc(=O)c3c2CCCC3=O)cc1
inactive: activity change, negative = inhibition [1] 1.82% | activity change, negative = inhibition [2] 1.88% | activity, negative = inhibition [3] 3.34% | Potency [4] > 20.6 µM

COc1ccc(OC)c(C2/C(=C(/O)c3cnn(-c4ccccc4)c3C)C(=O)C(=O)N2CCN(C)C)c1 (stereo not given)
inactive: activity change, negative = inhibition [1] 0.346% | activity change, negative = inhibition [2] 4.77% | activity, negative = inhibition [3] 3.03% | Potency [4] > 20.6 µM

O=C(C1=C(O)C(=O)N(CCCN2CCOCC2)C1c1ccccn1)c1cc2ccccc2o1 (stereo not given)
inactive: activity change, negative = inhibition [1] 0.283% | activity change, negative = inhibition [2] 1.99% | activity, negative = inhibition [3] -5.61% | Potency [4] > 20.6 µM

O=S(CCc1ccncc1)Cc1ccccc1 (stereo not given)
inactive: activity change, negative = inhibition [1] 9.28% | activity change, negative = inhibition [2] 26% | activity, negative = inhibition [3] 2.34% | Potency [4] > 20.6 µM

CC(=O)NC(=O)Nc1sc(=S)n(C)c1C
inactive: activity change, negative = inhibition [1] -0.255% | activity change, negative = inhibition [2] 15.7% | activity, negative = inhibition [3] 1.93% | Potency [4] > 20.6 µM

Cc1cc(C)n(CC(=O)c2ccccc2)c(=O)c1C#N
inactive: activity change, negative = inhibition [1] 17.1% | activity change, negative = inhibition [2] -3.95% | activity, negative = inhibition [3] -3.77% | Potency [4] > 20.6 µM
